{
  "source": "paper PMC8384837",
  "about": "“Expanding the binding specificity for RNA recognition by a PUF domain”",
  "assay_in_all_cases": "yeast three-hybrid, YBZ-1, SC-Leu-His + 0.5 mM 3-AT, 4 days",
  "conditions_in_all_cases": "tags: N-Gal4 AD-HA kept; label: inside an RPR1-promoter hybrid RNA with tandem MS2 sites; ssRNA",
  "key": {"[1]": {"target": "PUM1 PUF domain R5-LYM (Homo sapiens, UniProt Q14671 828-1176, C1007L;R1008Y;Q1011M)", "sequence (Q14671 828-1176 C1007L/R1008Y/Q1011M)": "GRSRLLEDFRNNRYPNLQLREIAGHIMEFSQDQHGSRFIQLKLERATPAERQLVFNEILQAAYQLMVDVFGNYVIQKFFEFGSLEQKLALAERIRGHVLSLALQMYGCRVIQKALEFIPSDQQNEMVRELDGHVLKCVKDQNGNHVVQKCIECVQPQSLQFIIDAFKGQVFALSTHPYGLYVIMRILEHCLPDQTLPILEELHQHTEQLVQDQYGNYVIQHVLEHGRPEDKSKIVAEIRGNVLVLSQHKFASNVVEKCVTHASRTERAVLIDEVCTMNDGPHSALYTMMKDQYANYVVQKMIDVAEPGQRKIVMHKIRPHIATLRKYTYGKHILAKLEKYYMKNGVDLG", "method_in_brief": "(§1)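 The interaction score is the log change in how often each variant appears, from input to selection. Frequencies came from PCR-amplified, Illumina-sequenced repeat regions of Pumilio-1 PUF domain libraries grown in strain YBZ-1 (LexA–MS2 coat fusion, HIS3 reporter) alongside matching RNA elements. Input plates were SC-Leu and selection plates were SC-Leu-His + 0.5 mM 3-AT, each for four days, and the log2 calculation used a pseudocount of 1 where a variant was absent.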"}, "[2]": {"target": "PUM1 PUF domain R8-HWR (Homo sapiens, UniProt Q14671 828-1176, N1122H;Y1123W;Q1126R)", "sequence (Q14671 828-1176 N1122H/Y1123W/Q1126R)": "as the sequence (Q14671 828-1176 C1007L/R1008Y/Q1011M) above, with L180C, Y181R, M184Q, N295H, Y296W, Q299R counted along it", "method_in_brief": "as §1"}, "[3]": {"target": "PUM1 PUF domain R8-PYS (Homo sapiens, UniProt Q14671 828-1176, N1122P;Q1126S)", "sequence (Q14671 828-1176 N1122P/Q1126S)": "as the sequence (Q14671 828-1176 C1007L/R1008Y/Q1011M) above, with L180C, Y181R, M184Q, N295P, Q299S counted along it", "method_in_brief": "as §1"}, "[4]": {"target": "PUM1 PUF domain R2-LWY (Homo sapiens, UniProt Q14671 828-1176, N899L;Y900W;Q903Y)", "sequence (Q14671 828-1176 N899L/Y900W/Q903Y)": "as the sequence (Q14671 828-1176 C1007L/R1008Y/Q1011M) above, with N72L, Y73W, Q76Y, L180C, Y181R, M184Q counted along it", "method_in_brief": "as §1"}, "[5]": {"target": "PUM1 PUF domain R1-TVE (Homo sapiens, UniProt Q14671 828-1176, S863T;R864V;Q867E)", "sequence (Q14671 828-1176 S863T/R864V/Q867E)": "as the sequence (Q14671 828-1176 C1007L/R1008Y/Q1011M) above, with S36T, R37V, Q40E, L180C, Y181R, M184Q counted along it", "method_in_brief": "as §1"}, "[6]": {"target": "PUM1 PUF domain R5-KFT (Homo sapiens, UniProt Q14671 828-1176, C1007K;R1008F;Q1011T)", "sequence (Q14671 828-1176 C1007K/R1008F/Q1011T)": "as the sequence (Q14671 828-1176 C1007L/R1008Y/Q1011M) above, with L180K, Y181F, M184T counted along it", "method_in_brief": "as §1"}},
  "data": [
    {"sequence": "GGCUAGAACUAGUGGAUCCCCCGGCGCCCGGCGGCUCGAGCCCGGGUAAGUGUAAAUAGUCUGCAUGCCGCCGGGCGCCAUGCCUGCAGGUCGACUCUAGAAAACAUG", "values": [
      {"measurement": "binding signal", "setting": "[1]", "value": "2.36 log2 enrichment (interaction score)"}
    ]},
    {"sequence": "GGCUAGAACUAGUGGAUCCCCCGGCGCCCGGCGGCUCGAGCCCGGGUAAGCGUAAAUAGUCUGCAUGCCGCCGGGCGCCAUGCCUGCAGGUCGACUCUAGAAAACAUG", "values": [
      {"measurement": "binding signal", "setting": "[2]", "value": "7.03 log2 enrichment (interaction score)"},
      {"measurement": "binding signal", "setting": "[3]", "value": "3.23 log2 enrichment (interaction score)"}
    ]},
    {"sequence": "GGCUAGAACUAGUGGAUCCCCCGGCGCCCGGCGGCUCGAGCCCGGGUAAGUGUAAAAAGUCUGCAUGCCGCCGGGCGCCAUGCCUGCAGGUCGACUCUAGAAAACAUG", "values": [
      {"measurement": "binding signal", "setting": "[4]", "value": "8.01 log2 enrichment (interaction score)"}
    ]},
    {"sequence": "GGCUAGAACUAGUGGAUCCCCCGGCGCCCGGCGGCUCGAGCCCGGGUAAGUGUAAAUGGUCUGCAUGCCGCCGGGCGCCAUGCCUGCAGGUCGACUCUAGAAAACAUG", "values": [
      {"measurement": "binding signal", "setting": "[5]", "value": "2.57 log2 enrichment (interaction score)"}
    ]},
    {"sequence": "GGCUAGAACUAGUGGAUCCCCCGGCGCCCGGCGGCUCGAGCCCGGGUAAGUGUCAAUAGUCUGCAUGCCGCCGGGCGCCAUGCCUGCAGGUCGACUCUAGAAAACAUG", "values": [
      {"measurement": "binding signal", "setting": "[6]", "value": "5.09 log2 enrichment (interaction score)"}
    ]}
  ]
}
